Screens as filed in PubChem BioAssay.
DNA FID counter = counter-screen for HCV NS3 helicase inhibitors: DNA intercalator displacement | 0.17% of 290,000 active | DNA fluorescent intercalator displacement, fluorescence | inhibition, % at 7.9 µM; in the data active = inhibition above about 37%;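 also: 0% = vehicle and 100% = reference compound; higher means more ethidium bromide displaced from hairpin DNA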
TMEM16A inh = blocks the mouse calcium-activated chloride channel TMEM16A | HEK293 TMEM16A/YFP iodide influx fluorescence, ionomycin | normalized B-score (activity score, 25-100; higher = stronger inhibition) at 10 µM | Q8BHY3 | 1.2% of 310,000 active | AID 588511;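 active = ratio plate-corrected score three or more library SD toward inhibition, starting fluorescence score within five deviations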;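 also: score derived from kinetic fluorescence span divided by baseline fluorescence per well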
PREPL inh = inhibits the human prolyl oligopeptidase-like enzyme; Q4J6C6; recombinant PREPL, fluorescence polarization activity-based probe; inhibition, % at 5.96 µM; 0.68% of 320,000 active; AID 2751; in the data active = inhibition above about 43%;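 also: 0% = enzyme with DMSO and 100% = wells lacking enzyme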
ANO1 activ = mouse TMEM16A channel activation, primary screen; 0.3% of 340,000 active; Q8BHY3; HEK293 TMEM16A/YFP-H148Q/I152L, iodide quench fluorescence; hits give low values; B-score at 10 µM;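 active = fluorescence-ratio B-score plate-corrected deviation score at least 3 library SD below zero, with starting fluorescence score within 5 deviations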;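 also: channel opened by trigger with iodide after compound preincubation; score built on the fluorescence ratio of max minus min over baseline; more negative score means more quench and so TMEM16A activation or potentiation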
PP1 counter = blocks human PP1-alpha phosphatase, a PP5 counter-screen | inhibition, % at 6.7 µM | 0.9% of 320,000 active | purified PP1alpha, OMFP fluorescence;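 active = inhibition above the mean inhibition of all tested compounds plus 3 SD, computed separately for each screening campaign, cut at about 15% in these data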
Target sequence (P62136 whole entry, looked up): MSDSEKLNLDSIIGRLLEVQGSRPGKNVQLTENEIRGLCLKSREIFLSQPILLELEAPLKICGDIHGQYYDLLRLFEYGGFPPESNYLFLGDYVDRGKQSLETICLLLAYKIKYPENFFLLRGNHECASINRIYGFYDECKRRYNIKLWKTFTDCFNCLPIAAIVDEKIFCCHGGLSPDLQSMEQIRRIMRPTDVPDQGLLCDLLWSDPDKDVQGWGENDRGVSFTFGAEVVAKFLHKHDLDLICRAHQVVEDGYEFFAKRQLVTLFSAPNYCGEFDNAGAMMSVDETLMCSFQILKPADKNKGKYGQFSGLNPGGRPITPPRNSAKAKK
PP5 inh = inhibitors of human protein phosphatase 5 (PP5); P53041; purified PP5c, OMFP substrate fluorescence; inhibition, % at 6.7 µM; 0.18% of 320,000 active; AID 1987;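 active = inhibition above the campaign's mean inhibition across all tested compounds plus 3 SD, cut at about 9.5% in these data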;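 also: 0% = DMSO only and 100% = 100 µM cantharidin control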
PP1 inh confirm = confirmation of human PP1 phosphatase inhibitors | shares compounds with PP1 counter | purified PP1alpha, OMFP substrate fluorescence | inhibition, % at 6.7 µM | 52% of 1,900 active;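 active = mean PP1 inhibition above a set limit taken from the earlier primary screen, cut at about 15% in these data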
PP5 counter = PP5 phosphatase inhibition, counter-screen for PP1 inhibitors. shares compounds with PP1 counter. purified PP5c, OMFP fluorescence. inhibition, % at 6.7 µM. 4% of 1,900 active. AID 2360;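 active = mean PP5 inhibition over triplicate wells above about 9.5% taken from the earlier PP1 screen, limit read from the data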
* hit, by the source's call. Compounds with a hit are over-represented: about 2.7% of the library has one in this group of screens.

Results for CCOc1ccc(C(=O)Nc2nnc(NC(=S)Nc3ccccc3)s2)cc1 ?
DNA FID counter: 2; TMEM16A inh: inactive; PREPL inh: 16; ANO1 activ: inactive; PP1 counter: 19*; PP5 inh: 1; PP1 inh confirm: 33*; PP5 counter: 4

What do the screens show for `COc1ccc2nc3n(c(=O)c2c1)-c1ccccc1C(=O)NC3Cc1ccccc1` (stereo unspecified)?
PREPL inh: 5

What do the screens show for `COc1ccc(OC)c(NC(=O)C2C3CCC(O3)C2C(=O)O)c1` (stereo unspecified)?
DNA FID counter: 9; TMEM16A inh: inactive; PREPL inh: -2; PP1 counter: 64*; PP5 inh: 69*; PP1 inh confirm: 22*; PP5 counter: 27*

What do the screens show for `CC1(c2ccc([N+](=O)[O-])cc2)Nc2ccccc2S1` (stereo unspecified)?
DNA FID counter: 4; TMEM16A inh: inactive; PREPL inh: 8; ANO1 activ: inactive; PP1 counter: 1; PP5 inh: 2

How did CNC(=O)Nc1cccc(-c2ccnc(C)n2)c1 do in these assays?
DNA FID counter: 1; TMEM16A inh: inactive; PREPL inh: 10; ANO1 activ: inactive; PP1 counter: 2; PP5 inh: 1

Results for CN(C)c1ccc(-c2cc(O)c3ncccc3c2)cc1 ?
PREPL inh: 18; ANO1 activ: inactive; PP1 counter: 21*; PP5 inh: 1; PP1 inh confirm: 21*; PP5 counter: -4

What do the screens show for `CCSc1nc2c(cnn2-c2ccc(C)cc2)c(=O)[nH]1`?
DNA FID counter: -3; TMEM16A inh: inactive; PREPL inh: 16; ANO1 activ: inactive; PP1 counter: 22*; PP5 inh: -10; PP1 inh confirm: 6; PP5 counter: -4

How did O=C(NCc1ccncc1)C(=O)N/N=C/c1ccc(OCc2ccccc2)cc1 do in these assays?
DNA FID counter: -4; TMEM16A inh: inactive; PREPL inh: -23; ANO1 activ: inactive; PP1 counter: 38*; PP5 inh: 0; PP1 inh confirm: 32*; PP5 counter: 5

Results for CCn1c(SCC(=O)Nc2cc(C)on2)nc2c(c1=O)SC(C)C2 (stereo unspecified) ?
DNA FID counter: -5; TMEM16A inh: inactive; PREPL inh: 15; ANO1 activ: inactive; PP1 counter: 0; PP5 inh: 4

Results for COc1cccc(/C=N/NC(=O)C[n+]2ccccc2)c1O ?
DNA FID counter: 4; TMEM16A inh: inactive; PREPL inh: 0; ANO1 activ: inactive; PP1 counter: 3; PP5 inh: 8

What do the screens show for `Cc1noc(C)c1COC(=O)COc1ccc2c(C)cc(=O)oc2c1`?
DNA FID counter: -12; TMEM16A inh: inactive; PREPL inh: 2; ANO1 activ: inactive; PP1 counter: 19*; PP5 inh: 1; PP1 inh confirm: 17*; PP5 counter: -4

What do the screens show for `O=C(c1cccs1)N1N=C(c2ccccc2)CC1c1ccccc1O` (stereo unspecified)?
DNA FID counter: -6; TMEM16A inh: inactive; PREPL inh: -5; ANO1 activ: inactive; PP1 counter: 25*; PP5 inh: -5; PP1 inh confirm: 19*; PP5 counter: -3

Results for CCC1(C(=O)OC)NC(c2ccco2)C2C(=O)N(c3ccc(F)cc3)C(=O)C21 (stereo unspecified) ?
DNA FID counter: -2; TMEM16A inh: inactive; PREPL inh: 11; ANO1 activ: inactive; PP1 counter: -7; PP5 inh: -2

Results for COc1ccc(/C=C/c2nnc(NC(=O)COc3ccc(C)cc3)s2)cc1 ?
DNA FID counter: -3; TMEM16A inh: inactive; PREPL inh: 10; ANO1 activ: inactive; PP1 counter: 18*; PP5 inh: -4; PP1 inh confirm: 7; PP5 counter: -6

Results for CCSC1=C(C#N)C2(CCCCC2)C(C#N)=C(N)N1 ?
DNA FID counter: 4; TMEM16A inh: inactive; PREPL inh: -15; ANO1 activ: inactive; PP1 counter: -1; PP5 inh: 0

What do the screens show for `Cc1ccc(NC(=O)CSCc2n[nH]c(=O)[nH]2)c(Br)c1`?
DNA FID counter: 2; TMEM16A inh: inactive; PREPL inh: 2; ANO1 activ: inactive; PP1 counter: -1; PP5 inh: 1

How did CCCNC1(C(N)=O)CCN(Cc2ccccc2)CC1 do in these assays?
ANO1 activ: inactive

How did CC(Oc1ccc(Cl)cc1Cl)C(=O)NNC(=O)c1ccncc1 (stereo unspecified) do in these assays?
TMEM16A inh: inactive; PREPL inh: -15; ANO1 activ: inactive; PP1 counter: -9; PP5 inh: -2

Results for COc1cc2ccccc2cc1C(=O)N1CCc2ccccc21 ?
ANO1 activ: inactive

How did CN(C)c1ccc(N=Cc2ccco2)cc1 do in these assays?
DNA FID counter: 3; TMEM16A inh: inactive; PREPL inh: 31; ANO1 activ: inactive; PP1 counter: 18*; PP5 inh: 1; PP1 inh confirm: 10; PP5 counter: 3

Results for N#Cc1cccc(NC(=O)CNc2cccc(S(=O)(=O)N3CCCC3)c2)c1 ?
TMEM16A inh: inactive; PREPL inh: 12; ANO1 activ: inactive; PP1 counter: 21*; PP5 inh: 1; PP1 inh confirm: -5; PP5 counter: -4

How did Cc1ccc(OCC(=O)NNC(=S)NC(=O)c2cccs2)c(C)c1 do in these assays?
DNA FID counter: -10; TMEM16A inh: inactive; ANO1 activ: inactive

What do the screens show for `Cc1cccc(C)c1-n1cccc1/C=C1\SC(=S)N(c2cccc(C(=O)O)c2)C1=O`?
DNA FID counter: -11; TMEM16A inh: 100*; PREPL inh: -7; ANO1 activ: inactive; PP1 counter: 22*; PP5 inh: 4; PP1 inh confirm: 23*; PP5 counter: 4

What do the screens show for `COc1ccc(-c2noc(-c3ccccc3C(=O)Nc3cccnc3)n2)cc1OC`?
DNA FID counter: -20; TMEM16A inh: inactive; PREPL inh: 0; ANO1 activ: inactive; PP1 counter: -3; PP5 inh: -1
